Rows were chosen to be rich in hits. Some 3.4% of all compounds tested hit in one or more screens of this group.
FBW7 activator: activators of human E3 ligase FBW7. Q969H0. AlphaScreen FBW7–phospho-cyclin E peptide binding, activator screen. normalized activity (activation), % at 26.1 µM. 0.13% of 650,000 active; in the data active means normalized activity above about 1.9%;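 further: purified mutant Fbw7 with reduced substrate affinity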
Target sequence (Q969H0 whole entry, looked up): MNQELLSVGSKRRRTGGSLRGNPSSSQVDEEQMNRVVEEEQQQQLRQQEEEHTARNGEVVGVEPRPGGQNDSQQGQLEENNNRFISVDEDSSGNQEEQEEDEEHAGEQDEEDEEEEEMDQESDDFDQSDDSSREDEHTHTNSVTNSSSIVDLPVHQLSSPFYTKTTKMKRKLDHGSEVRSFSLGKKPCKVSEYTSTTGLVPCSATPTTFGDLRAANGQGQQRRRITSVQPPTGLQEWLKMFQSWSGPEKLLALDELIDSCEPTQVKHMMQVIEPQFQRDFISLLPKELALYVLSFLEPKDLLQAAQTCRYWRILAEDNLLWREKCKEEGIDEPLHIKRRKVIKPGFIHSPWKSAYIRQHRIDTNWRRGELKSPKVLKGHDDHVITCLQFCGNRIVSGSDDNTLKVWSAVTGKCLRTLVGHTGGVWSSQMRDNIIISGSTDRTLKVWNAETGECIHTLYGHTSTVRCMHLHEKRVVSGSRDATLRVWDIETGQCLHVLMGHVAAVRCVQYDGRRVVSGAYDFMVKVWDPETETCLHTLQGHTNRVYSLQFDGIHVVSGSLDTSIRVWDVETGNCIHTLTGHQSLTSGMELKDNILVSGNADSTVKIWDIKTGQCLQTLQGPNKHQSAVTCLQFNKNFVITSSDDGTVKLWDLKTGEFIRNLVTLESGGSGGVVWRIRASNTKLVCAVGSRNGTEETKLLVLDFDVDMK
MITF primary: blocks human microphthalmia-associated transcription factor; inhibition, % at 2.6 µM; AID 1259374; 0.91% of 650,000 active; AlphaScreen MITF homodimerization, bead proximity signal; O75030; in the data active means inhibition above about 50%;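 further: 0% = vehicle wells with protein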
TEAD-YAP inh: TEAD-YAP interaction inhibition; 1.4% of 640,000 active; inhibition, % at 9.12 µM; AID 1259422; HEK-TIYL cells, TEAD-Gal4/YAP UAS-luciferase luminescence; in the data active means inhibition above about 32%;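 further: 0% = median of test compound wells and 100% = reference inhibitor wells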
GPR151 activ: activates the human receptor GPR151; AID 1508602; PathHunter beta-arrestin GPR151 cells, luminescence; 1% of 650,000 active; activation, % at 11.2 µM; Q8TDV0; in the data active means activation above about 4.9%;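 further: 0% = median of compound wells and 100% = cells with positive control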
GPR151 confirm: confirmation of human GPR151 activators | shares compounds with GPR151 activ | GPR151 PathHunter beta-arrestin cells, luminescence, 90 min; % of EA-reagent control over plate median | activation, % at 11.2 µM | 6,700 tested, under 10 active | AID 1508609;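 active means mean percent activation across replicates above the confirmation screen cutoff of 4.91%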
GPR119 ag: GPR119 activation, counter-screen for GPR151 activators | AID 1508611 | 0.3% of 6,700 active | GPR119 PathHunter beta-arrestin cells, luminescence, 90 min; 0 = compound-well median, 100 = enzyme-acceptor control | shares compounds with GPR151 activ | activation, % at 11.2 µM;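 active means mean percent activation in the counterscreen above 29.09%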;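 further: counterscreen on off-target GPR119 to flag nonselective hits from the GPR151 activator screen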
An asterisk follows results filed as active; . = no result shown.

SMILES | FBW7 activator | MITF primary | TEAD-YAP inh | GPR151 activ | GPR151 confirm | GPR119 ag
COc1ccc(CNCC2CCCO2)c(OC)c1OC (centres undefined) | 0 | 6 | 5 | 5.9* | 0 | 7
COCCCNc1nc2c(S(=O)(=O)c3ccccc3)nnn2c2ccsc12 | 0 | -3 | -7 | 6.5* | 1 | 9
CCSc1nnc(NC(=O)COc2ccc(Cl)cc2Cl)s1 | 0 | -8 | 3 | 7.2* | 1 | 4
O=Cc1ccc(-c2ccc(OCc3ccccn3)nc2)cc1 | 0 | 14 | -25 | 0 | . | .
COc1cccc(CNC(=O)Cn2ncc3c2-c2cc(C)ccc2OC3)c1 | 0 | 5 | 26 | 0 | . | .
CO[C@H]1COC(=O)C/C=C/[C@H](C)[C@@H](OC)COC(=O)[C@@H](C)COC(=O)C/C=C/[C@@H]1C | 0 | -15 | . | 6.0* | 0 | 14
O=C(CCn1c(=O)oc2ccccc21)N1CCc2c(nc(N3CCCC3)[nH]c2=O)C1 | 0 | 10 | 6 | 5.1* | 0 | 4
Cc1cc(/C=C(/C#N)c2cccc(Cl)c2)c(C)n1C | 0 | 1 | -11 | 5.6* | 0 | 0
COc1ccc(OC(=O)COc2ccccc2Cl)cc1 | 0 | -15 | -9 | 7.8* | 0 | 8
Cc1cc(C)c2c(N)c(-c3nc4ccccc4[nH]3)sc2n1 | 0 | -4 | -42 | -4 | . | .
Cc1ccccc1N/C(N)=N/c1nc(C(F)(F)F)cc(=O)[nH]1 | 0 | 11 | 4 | 8.2* | 1 | 8
COc1cc(CN2CCC(c3nc(-c4ccccc4)no3)CC2)cc(OC)c1 | 0 | -8 | -6 | -1 | . | .
Cc1ccc2c(Cn3cc(C(F)(F)F)cc(Cl)c3=O)cc(=O)oc2c1 | 0 | -8 | -3 | 7.6* | -1 | -7
Cc1ccc(Nc2nnc(SCC(=O)N3CCCC3)s2)cc1 | 0 | -17 | 2 | 5.6* | 0 | -12
CC1CCCC(NCc2c(C(=O)O)n(Cc3ccccc3F)c3ccccc23)C1C (centres undefined) | 0 | 3 | 2 | 13* | -1 | -10
COc1ccccc1C(=O)NC1(C(F)(F)F)NC(=O)N(c2ccc(C)c(C)c2)C1=O (centres undefined) | 1 | -1 | -5 | 7.3* | 0 | -7
COc1cc(C2C(C(=O)OC3CCCC3)=C(C)NC3=C2C(=O)CC(c2ccc(Cl)cc2)C3)ccc1OC(C)=O (centres undefined) | 0 | 5 | 5 | 5.5* | 0 | 0
COc1ccc(C2C(C#N)=C(N)Oc3n[nH]c(C)c32)c(OC)c1OC (centres undefined) | 0 | -6 | -4 | 0 | . | .
CCCCCCc1c(C)c2ccc(OC(C)C(=O)OC)cc2oc1=O (centres undefined) | 0 | -6 | 4 | 5.7* | 0 | -10
COc1cc(Nc2ccnc(N3CCc4ccccc4C3)n2)cc(OC)c1OC | 0 | 4 | 5 | 6.8* | 0 | 18
Cc1nc2ccccc2nc1CN1CCC2(CC1)CC2C(=O)N(C)Cc1cscn1 (centres undefined) | 0 | 16 | 7 | 0 | . | .
O=C(C1CCCN(Cc2cccc(F)c2)C1)N1CCCCCC1 (centres undefined) | 0 | 48 | 5 | 0 | . | .
Cc1cccc(N2CCN(c3ncnc4c3c(-c3ccccc3)cn4-c3cccc(Cl)c3)CC2)c1C | 0 | 20 | -5 | 6.1* | 2 | 22
COc1ccc(S(=O)(=O)NC(N)=NCCc2c(C)[nH]c3ccc(F)cc23)cc1C | 1 | 13 | 5 | -2 | . | .
Cc1nn(Cc2ccc(F)cc2)c(C)c1N | 0 | -7 | -7 | 15* | 1 | 5
SMILES | FBW7 activator | MITF primary | TEAD-YAP inh | GPR151 activ | GPR151 confirm | GPR119 ag
CCOc1ccccc1N1CCN(Cc2cccc(OC)c2O)CC1 | 0 | 17 | 8 | 0 | . | .
COC(=O)c1cn(NC(=O)/C=C/c2ccc(Br)cc2)c(=O)c2ccccc12 | 0 | 2 | -5 | 7.8* | 0 | -5
O=C(COc1ccc(Cl)cc1)NCc1cc(-c2cccs2)on1 | 0 | -1 | 11 | 5.2* | -1 | -14
COc1cc(Nc2ncc(C(=O)NCc3ccccc3)s2)cc(OC)c1OC | 0 | 9 | -21 | 6.1* | 0 | 3
Cc1ccc(CN2CCN(Cc3cn[nH]c3C3CCCCC3)CC2CCO)o1 (centres undefined) | 0 | -13 | -3 | 0 | . | .
CN(C)CCNc1nc2c(c(=O)[nH]c(=O)n2C)n1Cc1ccc([N+](=O)[O-])cc1 | 0 | 9 | 5 | 5.1* | 1 | 6
CCOC(=O)CNc1c(-c2ccc(O)cc2)nc2cnccn12 | 0 | -3 | -6 | 1 | . | .
CN1C(=O)C(C)(C)c2cc(S(=O)(=O)N3CCN(c4ccccc4F)CC3)ccc21 | 0 | 1 | -9 | 5.1* | 0 | 5
CC1(C)[C@H]2CC=C(CN3CCOc4ccc(CN5CCC(O)CC5)cc4C3)[C@@H]1C2 | 0 | -7 | 0 | 1 | . | .
CCCN1Cc2cccc(C(=O)O)c2C1=O | 1 | 17 | 2 | 1 | . | .
O=C(/C=C/c1cccc([N+](=O)[O-])c1)Nc1ccc(N2CCCC2)cc1 | 0 | -6 | -2 | -1 | . | .
CCc1cc(=O)oc2cc(OC(=O)c3ccco3)ccc12 | 0 | -7 | 8 | 6.8* | 0 | -3
CC(C)C(=O)N=C1SC2CS(=O)(=O)CC2N1c1cccc(C(F)(F)F)c1 (centres undefined) | 0 | -6 | 5 | 7.5* | 1 | -12
Nc1ccc(-c2nc3cc(Cc4ccc5oc(-c6ccc(N)cc6)nc5c4)ccc3o2)cc1 | 0 | -5 | -1 | 1 | . | .
Cn1c(=O)c2ncn(CC(=O)Nc3ccc(C(=O)O)cc3)c2n(C)c1=O | 0 | 1 | -4 | 5.2* | 0 | 4
CCOc1ccc(NCC(=O)N/N=C/c2ccccc2O)cc1 | 0 | 10 | 5 | 5.4* | 1 | -16
CCN(CC)CCCN1C(=O)C(C)SC1c1ccccc1[N+](=O)[O-] (centres undefined) | 0 | 9 | 4 | 13* | 1 | 9
Cc1cccn2c(CN3CCN(c4ccncc4)CC3)c(C(=O)N3CCCCC3)nc12 | 0 | -11 | 8 | 5.2* | 0 | 5
COc1cc(=O)n2c(c1C(=O)N1CCc3ccccc3C1)CCN(C1CCSC1)CC2 (centres undefined) | 0 | -1 | -13 | 0 | . | .
CN(C)c1ccc(/C=C2\C(=O)ON=C2c2ccccc2)cc1[N+](=O)[O-] | 0 | 72* | -2 | 5.8* | 0 | -8
Cc1cnc(Nc2ccncc2)nc1NCCOc1ccccc1 | 1 | 2 | 2 | -2 | . | .
C[C@@H](N)c1ccc(C(=O)NC2CCNCC2)cc1 | 0 | -9 | -1 | -1 | . | .
O=C(CC(=O)N/N=C/c1c(F)cccc1Cl)NCCc1ccccc1 | 0 | -5 | 0 | 5.6* | 1 | 0
COc1cc(C(=O)Nc2sc3c(c2C#N)CCC(C)C3)cc(OC)c1OC (centres undefined) | 1 | 9 | 9 | 0 | . | .
CC(=O)c1ccc(NC(=O)C2CCN(S(=O)(=O)c3cnc[nH]3)CC2)cc1 | 0 | 2 | -4 | -1 | . | .
O=C(C1C2C=CC3(CN(Cc4ccccc4Cl)C(=O)C13)O2)N1CCCCC1 (centres undefined) | 0 | -3 | -5 | -1 | . | .

Bioassay records as filed in PubChem BioAssay.
